MPTP inh = blocks calcium-induced mitochondrial swelling. hit rate 1.4% among 360,000. inhibition, % at 10 µM. isolated mouse mitochondria, Ca2+ swelling absorbance, 30 min. AID 602449;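 active means inhibition of 50% or more, scaled per plate between neutral and stimulator controls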;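 further: 0% = DMSO wells given calcium and 100% = 1 mM EGTA wells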
SKN-1 inh = blocks SKN-1 activity in C. elegans | C. elegans VP596 Pgst-4::GFP/RFP ratio, acrylamide-induced, 24 h | inhibition, % at 21.8 µM | hit rate 0.49% among 360,000 | AID 624304;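 active means interference check ratio from 0.5 to 1.5 plus GFP to RFP signal ratio inhibition reaching or exceeding a fixed threshold, cut at about 30% in these data, passing the limit was not always enough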
ATG4B inh = ATG4B (human) cysteine protease inhibition | Q9Y4P1 | ATG4B cleavage of LC3-PLA2, NBD-HPC fluorescence, 1 h | inhibition, % at 8.33 µM | hit rate 0.51% among 340,000; in the data active means inhibition above about 40%
Target sequence (Q9Y4P1 whole entry, looked up): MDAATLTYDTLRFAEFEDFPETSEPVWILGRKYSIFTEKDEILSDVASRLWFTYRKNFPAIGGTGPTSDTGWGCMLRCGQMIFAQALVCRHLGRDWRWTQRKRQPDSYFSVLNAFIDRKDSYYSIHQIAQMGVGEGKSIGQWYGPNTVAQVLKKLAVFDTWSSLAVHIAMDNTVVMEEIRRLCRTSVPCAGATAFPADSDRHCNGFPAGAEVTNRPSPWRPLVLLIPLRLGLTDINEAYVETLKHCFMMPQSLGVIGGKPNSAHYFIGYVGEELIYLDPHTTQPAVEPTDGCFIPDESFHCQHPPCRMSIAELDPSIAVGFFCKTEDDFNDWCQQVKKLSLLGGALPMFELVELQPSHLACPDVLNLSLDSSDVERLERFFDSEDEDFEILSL
F508del corr = CFTR F508del correction in bronchial cells; CFBE cells, YFP halide quenching; stimulated with forskolin plus potentiator P3; % fluorescence drop versus neutral controls; activity (quench increase), % at 7.58 µM; hit rate 0.36% among 350,000;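 active means mean added fluorescence quench of at least 8% versus neutral control, with both replicates also reaching 8%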;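 further: cells transiently co-express mutant CFTR-F508del with the halide-sensitive YFP; corrector assay measuring rescue of mutant channel to the surface after 24 h compound exposure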
CendR NRP1 mod = alters CendR peptide binding to human NRP-1; inhibition, % at 25 µM; O14786; FAM-RPARPAR peptide binding to NRP-1, fluorescence polarization; hit rate 0.85% among 360,000;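 active means inhibition or corrected inhibition above about 18%, plus a signal ratio from 0.5 to 1.5, limit read from the data, passing the limit was not always enough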
Rh123 counter = Rhodamine 123 counter-screen of mitochondrial pore hits. shares compounds with MPTP inh. isolated mitochondria, membrane potential, Rhodamine 123 fluorescence. inhibition, % at 10 µM. hit rate 78% among 5,000. AID 624504; in the data active means inhibition above about 22%;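 further: 0% = DMSO vehicle and 100% = positive control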
MPTP abs DR = dose response confirmation of mitochondrial permeability transition pore inhibitors | IC50, µM | isolated mitochondria swelling, absorbance | shares compounds with MPTP inh | hit rate 58% among 780; in the data active means IC50 below about 20 µM
MPTP cs DR = counter-screen for mitochondrial permeability transition pore inhibitors, dose response | hit rate 49% among 780 | shares compounds with MPTP inh | AID 651564 | isolated mitochondria counterscreen, fluorescence read-out | IC50, µM; in the data active means IC50 below about 80 µM
* hit, by the source's call; i = inactive; . = no result shown; + = active, no number. This is a sample that favours compounds with a hit; in the whole collection about 2.7% have one here.

SMILES | MPTP inh | SKN-1 inh | ATG4B inh | F508del corr | CendR NRP1 mod | Rh123 counter | others
C[C@H](CO)N1C[C@H](C)[C@H](CN(C)C(=O)c2ccncc2)OCCCC[C@H](C)Oc2ccc(NC(=O)NC3CCCCC3)cc2C1=O | . | . | . | 1 | . | .
C[C@@H]1CN([C@H](C)CO)C(=O)c2cccc(NC(=O)Nc3ccccc3)c2O[C@@H]1CN(C)S(=O)(=O)c1cn(C)cn1 | . | . | . | 0 | . | .
CC(C)[C@H](Nc1nc(-c2ccccc2)nc2c1oc1ccccc12)C(=O)O | -1 | 4 | 20 | . | -9 | .
COCCNC(=S)N1CCC(c2nc(-c3ccc(N(C)C)cc3)no2)CC1 | 3 | 13 | -11 | . | 12 | .
Cc1cc2ccccc2n1CCNC(=O)C1CCCCC1 | 0 | 59 | 0 | 1 | 0 | .
O=C(Nc1ccccc1)Nc1nnc(CSCc2ccccc2Cl)s1 | 90* | 10 | 24 | . | -18 | 92*
O=C(N/N=C/c1cccc(O)c1)c1csc2ccccc12 | 108* | 24 | -22 | . | -6 | 2 | MPTP abs DR=1.1*;MPTP cs DR=>80
CC(C)c1ccc(OCC(=O)Nc2ccncc2)cc1 | 74* | -3 | 2 | -3 | 19 | 71*
O=C(N[C@H](Cc1ccccc1)C(=O)N1CCN(CC(=O)N2CCCC2)CC1)[C@H]1O[C@@H](n2ccc(=O)[nH]c2=O)[C@H](O)[C@@H]1O | . | . | . | 0 | . | .
CN(C)S(=O)(=O)Oc1ccc(C(=O)Nc2cccc(C(F)(F)F)c2)cc1 | 74* | 5 | -4 | -4 | 8 | 82*
CN(C)CC1CCCCC1OC(=O)c1ccc(S(=O)(=O)N(C)c2ccccc2)cc1 (stereo not given) | 81* | 5 | 7 | 2 | 5 | 0 | MPTP abs DR=12*;MPTP cs DR=61*
CC(NC(=O)Nc1ccc(Cl)c(Cl)c1)C(c1ccccc1)N1CCOCC1 (stereo not given) | 89* | -17 | 4 | 3 | 24 | 95*
O=C(COc1ccc2ccccc2c1)Nc1cccc(C(=O)Nc2ccccc2C(=O)O)c1 | 79* | 0 | 12 | . | -30 | 57*
O=C(CCCN1C(=O)/C(=C\c2cccs2)SC1=S)Nc1cc([N+](=O)[O-])ccc1O | 74* | -4 | 4 | 0 | -13 | 64*
N#C[C@H]1[C@@H](c2ccccc2-c2cccc(F)c2)[C@@H](CO)N1C(=O)Cc1cccnc1 | . | . | . | 2 | . | .
Cc1cc(/C=C2/SC(=S)N(c3ccc([N+](=O)[O-])cc3)C2=O)c(C)n1-c1cccnc1 | 95* | -16 | 2 | 0 | -30 | 95*
Cc1ccc(S(=O)(=O)c2nc(NCCN(C)C)sc2Cl)cc1 | -4 | 8 | 0 | . | -6 | .
O=[N+]([O-])c1ccc(O)c(/C=N/NC(=S)Nc2ccc(Cl)cc2Cl)c1 | 96* | 6 | 0 | -1 | -20 | 47*
COc1ccc2c3c([nH]c2c1)[C@@H](CO)N(C(=O)Nc1ccc(F)cc1)CC31CN(S(=O)(=O)c2cn(C)cn2)C1 | . | . | . | 0 | . | .
COc1ccc(NS(=O)(=O)c2ccc(N3CCOCC3)c(N)c2)cc1 | 86* | 9 | -13 | -1 | 2 | 96*
Cc1nc(-c2ccc(NC(=O)c3ccco3)cc2)cs1 | 0 | 9 | -4 | 0 | 6 | .
CC(=O)N(C)C[C@H]1Oc2ncc(C#CCC3CCCC3)cc2C(=O)N([C@@H](C)CO)C[C@@H]1C | . | . | . | -1 | . | .
CC1=CC(=O)C=C(C)C1=NOS(=O)(=O)c1ccccc1 | 103* | 4 | -2 | . | 8 | 90*
Cc1cc(F)cc(-c2cc(C(=O)NCc3ccc(C(F)(F)F)cc3)[nH]n2)c1 | 19 | 16 | . | -4 | -4 | .
COc1ccc(/C=N/OCC(=O)N=Nc2c(O)[nH]c3ccc(Br)cc23)cc1OC | 16 | -4 | 3 | . | -2 | .
SMILES | MPTP inh | SKN-1 inh | ATG4B inh | F508del corr | CendR NRP1 mod | Rh123 counter | others
Cc1noc(C)c1NC(=O)N(C)C[C@H]1OCCCC[C@@H](C)Oc2ccc(NC(=O)c3ccccc3)cc2C(=O)N([C@@H](C)CO)C[C@@H]1C | . | . | . | -4 | . | .
CCN(CC)S(=O)(=O)c1cccc(NC(=O)CNc2cccc(S(=O)(=O)N3CCOCC3)c2)c1 | 72* | 6 | -8 | . | -8 | 97*
COc1ccc2c3c(n(C)c2c1)[C@H](CO)N(Cc1ccc(F)cc1)CC31CCN(CC2CCOCC2)CC1 | . | . | . | -2 | . | .
COCCCNCCOc1ccc(C(C)(C)c2ccccc2)cc1 | 97* | 6 | 7 | 4 | 19 | -7 | MPTP abs DR=5.7*;MPTP cs DR=>80
CC(=O)N(C)C[C@H]1Oc2cc(Br)ccc2S(=O)(=O)N([C@@H](C)CO)C[C@H]1C | . | . | . | 0 | . | .
COc1ccc(S(=O)(=O)Nc2ccc3c(c2)C(=O)N([C@@H](C)CO)C[C@@H](C)[C@@H](CN(C)C(=O)Nc2ccc(F)cc2)OCCCC[C@@H](C)O3)cc1 | . | . | . | -3 | . | .
Clc1ccc2c(N/N=C/c3cccc(Br)c3)ccnc2c1 | 62* | 3 | 38 | . | 17 | 94*
C[C@@H]1CN([C@@H](C)CO)C(=O)c2cc(C#CCN(C)C)cnc2O[C@H]1CN(C)Cc1ccncc1 | . | . | . | -3 | . | .
CC1(c2ccc3ccccc3c2)NC(=O)N(CC(=O)O)C1=O (stereo not given) | 0 | -7 | 1 | -1 | -6 | .
CCOC(=O)c1ccc(Oc2cn[nH]c2-c2ccc(O)cc2O)cc1 | 55* | 1 | -5 | 3 | 5 | 26*
Cc1ccc(CNC(=S)Nc2ccc(C)c([N+](=O)[O-])c2)cc1 | 102* | 6 | 8 | . | 7 | 98*
CC1(C)CC(NC(=S)NCc2ccco2)CC(C)(C)N1 | -1 | 0 | -2 | -3 | 2 | .
COc1ccccc1C(c1c(O)nc(SC)[nH]c1=O)c1c(O)nc(SC)[nH]c1=O | 2 | 17 | 1 | -2 | -1 | .
COc1ccc(CNC(=O)C[C@H]2C[C@@H]3c4cc(NC(=O)CN(C)C)ccc4O[C@@H]3[C@@H](CO)O2)cc1 | . | . | . | 0 | . | .
CC(=O)c1ccc(NC(=S)NC(C)CCc2ccccc2)cc1 (stereo not given) | 89* | 4 | -8 | 1 | 0 | 93*
COc1ccc(C)cc1NCc1cc(=O)oc2cc(-c3ccccc3)c(O)cc12 | 94* | 8 | 3 | . | 2 | 57*
COc1cc(NC(=O)CSc2ncnc3c2cnn3Cc2ccccc2)cc(OC)c1 | 54* | -4 | -10 | . | 3 | 28*
O=C(c1ccccc1F)N1CC[C@@H]2[C@@H](CO)Nc3ccc(Br)cc3[C@@H]21 | . | . | . | -3 | . | .
CC(C)NC(=O)Nc1ccc2c(c1)C(=O)N([C@@H](C)CO)C[C@H](C)[C@@H](CN(C)Cc1ccc(-c3ccccc3)cc1)O2 | . | . | . | -6 | . | .
COCCCN(C(=S)Nc1cc(Cl)cc(Cl)c1)C(C)c1ccncc1 (stereo not given) | 93* | 6 | -3 | . | -13 | 99*
CCOc1cc(CNC2CCCC2)ccc1OCc1ccccc1Cl | 7 | 13 | 2 | -1 | 1 | .
CN(C)CCCNS(=O)(=O)c1ccc(N2CCN(Cc3ccc4c(c3)OCO4)CC2)c([N+](=O)[O-])c1 | 87* | 3 | -9 | -1 | 8 | 93*
Nc1nnc(SCCOc2ccccc2)s1 | -1 | 2 | 0 | 1 | 2 | .

Screens as filed in PubChem.
